Measured values as given in PubChem BioAssay AID1159580 (chemical genetic matrix, 2015).
Out of some 5,500 compounds screened, about 2,000 (36%) were called active. Not shown: some 18% with an inconclusive outcome. No stated cut-off is given here; in the data, active means normalized growth mostly below about 0.91 (no sharp cut-off); inconclusive means no clear call, values can overlap the other calls; inactive means mostly above about 0.92. The list shows a part of the results.

Assay: chemical genetic growth profiling, strain panel (AID 1159580);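 further: tested at 20 µM; growth read once vehicle control cultures reached saturation at 30 °C; 1 = growth at the plate median or of vehicle wells; lower values mean less growth of the strain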
Conditions: growth OD

Measured: normalized growth

CNC(=O)Oc1cccc2c1OC(C)(C)O2
inactive: S. cerevisiae deletion strains, locus YJR043C, strain POL32, active compounds read low 1.01 | S. cerevisiae deletion strains, locus YJR075W, strain HOC1, active compounds read low 1.01 | S. cerevisiae deletion strains, locus YKL009W, strain mrt4, active compounds read low 1.02 | S. cerevisiae deletion strains, locus YKL068W, active compounds read low 1 | S. cerevisiae deletion strains, locus YKL085W, strain MDH1 (second series), active compounds read low 1 | S. cerevisiae deletion strains, locus YKL085W, strain MDH1, active compounds read low 1 | S. cerevisiae deletion strains, locus YKL160W, strain elf1, active compounds read low 0.994 | S. cerevisiae deletion strains, locus YKL190W, strain CNB1, active compounds read low 1.02 | S. cerevisiae deletion strains, locus YKR001C, strain vps1, active compounds read low 1.01 | S. cerevisiae deletion strains, locus YKR026C, strain gcn3, active compounds read low 1 | S. cerevisiae deletion strains, locus YKR091W, strain srl3, active compounds read low 1 | S. cerevisiae deletion strains, locus YLL001W, strain dnm1, active compounds read low 0.992 | S. cerevisiae deletion strains, locus YLL026W, active compounds read low 0.998 | S. cerevisiae deletion strains, locus YLL041C, strain sdh2, active compounds read low 0.999 | S. cerevisiae deletion strains, locus YLR027C, strain aat2, active compounds read low 0.99 | S. cerevisiae deletion strains, locus YLR039C, strain RIC1, active compounds read low 1.1 | S. cerevisiae deletion strains, locus YLR058C, strain SHM2, active compounds read low 1.02 | S. cerevisiae deletion strains, locus YLR102C, strain apc9, active compounds read low 0.991 | S. cerevisiae deletion strains, locus YLR221C, strain rsa3, active compounds read low 1 | S. cerevisiae deletion strains, locus YLR258W, strain gsy2, active compounds read low 1 | S. cerevisiae deletion strains, locus YLR262C, strain YPT6 (second series), active compounds read low 1.03 | S. cerevisiae deletion strains, locus YLR262C, strain YPT6, active compounds read low 1.14 | S. cerevisiae deletion strains, locus YLR268W, strain sec22, active compounds read low 0.998 | S. cerevisiae deletion strains, locus YLR320W, strain mms22, active compounds read low 0.986 | S. cerevisiae deletion strains, locus YLR330W, strain CHS5, active compounds read low 1.02 | S. cerevisiae deletion strains, locus YLR342W, strain FKS1 (second series), active compounds read low 0.991 | S. cerevisiae deletion strains, locus YLR342W, strain FKS1, active compounds read low 0.997 | S. cerevisiae deletion strains, locus YLR357W, strain rsc2, active compounds read low 1.05 | S. cerevisiae deletion strains, locus YLR370C, strain arc18, active compounds read low 1.01 | S. cerevisiae deletion strains, locus YLR371W, strain rom2, active compounds read low 0.989 | S. cerevisiae deletion strains, locus YLR384C, strain iki3, active compounds read low 1.01 | S. cerevisiae deletion strains, locus YLR418C, strain cdc73, active compounds read low 0.9 | S. cerevisiae deletion strains, locus YML016C, strain PPZ1, active compounds read low 1.02 | S. cerevisiae deletion strains, locus YML032C, strain rad52, active compounds read low 0.992 | S. cerevisiae deletion strains, locus YML120C, strain ndi1, active compounds read low 1.01 | S. cerevisiae deletion strains, locus YML124C, strain tub3, active compounds read low 0.998 | S. cerevisiae deletion strains, locus YMR058W, strain fet3, active compounds read low 0.999 | S. cerevisiae deletion strains, locus YMR078C, strain ctf18, active compounds read low 0.99 | S. cerevisiae deletion strains, locus YMR125W, strain sto1, active compounds read low 1 | S. cerevisiae deletion strains, locus YMR129W, active compounds read low 0.996 | S. cerevisiae deletion strains, locus YMR205C, strain PFK2, active compounds read low 0.976 | S. cerevisiae deletion strains, locus YMR223W, strain ubp8, active compounds read low 0.985 | S. cerevisiae deletion strains, locus YMR231W, strain pep5, active compounds read low 0.995 | S. cerevisiae deletion strains, locus YMR263W, strain SAP30, active compounds read low 1.02 | S. cerevisiae deletion strains, locus YMR307W, strain GAS1, active compounds read low 1.05 | S. cerevisiae deletion strains, locus YNL067W, strain RPL9B, active compounds read low 1.02 | S. cerevisiae deletion strains, locus YNL071W, strain lat1, active compounds read low 1 | S. cerevisiae deletion strains, locus YNL128W, strain TEP1, active compounds read low 1.03 | S. cerevisiae deletion strains, locus YNL153C, strain GIM3, active compounds read low 1.01 | S. cerevisiae deletion strains, locus YNL209W, strain ssb2, active compounds read low 0.996 | S. cerevisiae deletion strains, locus YNL233W, strain BNI4, active compounds read low 1.02 | S. cerevisiae deletion strains, locus YNL248C, strain rpa49, active compounds read low 0.991 | S. cerevisiae deletion strains, locus YNL250W, strain rad50, active compounds read low 0.997 | S. cerevisiae deletion strains, locus YNL271C, strain bni1, active compounds read low 1 | S. cerevisiae deletion strains, locus YNL298W, strain CLA4, active compounds read low 0.998 | S. cerevisiae deletion strains, locus YNL307C, strain MCK1, active compounds read low 0.984 | S. cerevisiae deletion strains, locus YNL322C, strain KRE1 (second series), active compounds read low 0.999 | S. cerevisiae deletion strains, locus YNL322C, strain KRE1, active compounds read low 1.02 | S. cerevisiae deletion strains, locus YNR049C, strain mso1, active compounds read low 1 | S. cerevisiae deletion strains, locus YNR052C, strain pop2, active compounds read low 0.996 | S. cerevisiae deletion strains, locus YOL006C, strain TOP1, active compounds read low 1.02 | S. cerevisiae deletion strains, locus YOL012C, strain htz1 1.24 | S. cerevisiae deletion strains, locus YOL147C, strain pex11, active compounds read low 0.993 | S. cerevisiae deletion strains, locus YOR001W, strain rrp6, active compounds read low 0.981 | S. cerevisiae deletion strains, locus YOR061W, strain CKA2, active compounds read low 1.02 | S. cerevisiae deletion strains, locus YOR069W, strain VPS5, active compounds read low 1.01 | S. cerevisiae deletion strains, locus YOR070C, strain gyp1, active compounds read low 0.991 | S. cerevisiae deletion strains, locus YOR080W, strain dia2, active compounds read low 1 | S. cerevisiae deletion strains, locus YOR083W, strain WHI5, active compounds read low 1 | S. cerevisiae deletion strains, locus YOR106W, strain vam3, active compounds read low 0.987 | S. cerevisiae deletion strains, locus YOR136W, strain idh2, active compounds read low 0.983 | S. cerevisiae deletion strains, locus YOR144C, strain elg1, active compounds read low 0.999 | S. cerevisiae deletion strains, locus YOR184W, strain ser1, active compounds read low 1.01 | S. cerevisiae deletion strains, locus YOR265W, strain rbl2, active compounds read low 1.01 | S. cerevisiae deletion strains, locus YOR270C, strain vph1, active compounds read low 0.953 | S. cerevisiae deletion strains, locus YOR290C, strain snf2, active compounds read low 0.959 | S. cerevisiae deletion strains, locus YOR316C, strain cot1, active compounds read low 0.995 | S. cerevisiae deletion strains, locus YPL051W, strain arl3, active compounds read low 0.997 | S. cerevisiae deletion strains, locus YPL055C, strain LGE1, active compounds read low 1.03 | S. cerevisiae deletion strains, locus YPL078C, strain atp4, active compounds read low 0.988 | S. cerevisiae deletion strains, locus YPL106C, strain sse1, active compounds read low 1.08 | S. cerevisiae deletion strains, locus YPL240C, strain hsp82, active compounds read low 1 | S. cerevisiae deletion strains, locus YPL241C, strain CIN2, active compounds read low 1.02 | S. cerevisiae deletion strains, locus YPR119W, strain clb2, active compounds read low 0.993 | S. cerevisiae deletion strains, locus YPR141C, strain kar3, active compounds read low 0.993 | S. cerevisiae deletion strains, locus YPR163C, strain tif3, active compounds read low 0.988 | S. cerevisiae deletion strains, locus YPR167C, strain met16, active compounds read low 0.993 | S. cerevisiae deletion strains, strain wtn01, active compounds read low 0.99 | S. cerevisiae strains, strain wild type, active compounds read low 1.01
